# In the supplement of paper PMC10849652:
# About 8,800 targets were measured; listed, in parts, are those with a hit and a random draw of the rest. About 0.5% of all pairs of compound and target were hits. A number with no mark means an inactive call.
# What was measured:
# Experiment in all cases: log2 fold change, soluble protein after heating vs DMSO (PISA); higher = thermal stabilisation; K562 lysate, 10 uM; active = over 0.2 and 3.5 SD of the protein, either way, in both replicates (recomputed)
# nilotinib = compound: Cc1cn(-c2cc(NC(=O)c3ccc(C)c(Nc4nccc(-c5cccnc5)n4)c3)cc(C(F)(F)F)c2)cn1 [nilotinib]
# Procedure, shortened: (§1)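 Soluble protein was defined as the supernatant remaining after 21,000xg for 90 min, following pooling of heated aliquots and adjustment to 0.5% NP-40 at 4°C. Before that, crude K562 extract at 1 mg/mL protein in PBS pH 7.4 with 1 mM MgCl2 was treated with 10 μM compound for 30 min and heated for 3 min across 48°C-58°C. Quantification used TMTpro 16plex LC-MS/MS with channel sums equalised, and values are log-two fold changes in thermal stability relative to solvent controls from duplicates.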
# [1] = compound: Cc1nc(Nc2n[nH]c3c2CN(C(=O)N[C@H](CN(C)C)c2ccccc2)C3(C)C)c2sccc2n1
# Procedure, shortened: as §1
# dasatinib = compound: Cc1nc(Nc2ncc(C(=O)Nc3c(C)cccc3Cl)s2)cc(N2CCN(CCO)CC2)n1 [dasatinib]
# Procedure, shortened: as §1
# [2] = compound: Cc1ncc(-c2ccnc(Nc3ccc(S(C)(=O)=O)cc3)n2)n1C(C)C
# Procedure, shortened: as §1
# [3] = compound: Cn1cc(-c2ccc3c(c2)CCN3C(=O)Cc2cccc(C(F)(F)F)c2)c2c(N)ncnc21
# Procedure, shortened: as §1
# quisinostat = compound: Cn1cc(CNCC2CCN(c3ncc(C(=O)NO)cn3)CC2)c2ccccc21 [quisinostat]
# Procedure, shortened: as §1
# tipifarnib = compound: Cn1cncc1[C@@](N)(c1ccc(Cl)cc1)c1ccc2c(c1)c(-c1cccc(Cl)c1)cc(=O)n2C [tipifarnib]
# Procedure, shortened: as §1
# [4] = compound: NC(=O)Nc1cc(-c2cccc(F)c2)sc1C(=O)N[C@H]1CCCNC1
# Procedure, shortened: as §1
# [5] = compound: NC(=O)c1cnc(N[C@@H]2CCCC[C@@H]2N)nc1Nc1cccc(-n2nccn2)c1
# Procedure, shortened: as §1
# [6] = compound: NC1(c2ccc(-c3nc4ccn5c(=O)[nH]nc5c4cc3-c3ccccc3)cc2)CCC1
# Procedure, shortened: as §1
# [7] = compound: NCC(=O)Nc1ccc(-n2nc(C(F)(F)F)cc2-c2ccc3c(ccc4ccccc43)c2)cc1
# Procedure, shortened: as §1
# vorinostat = compound: O=C(CCCCCCC(=O)Nc1ccccc1)NO [vorinostat]
# Procedure, shortened: as §1
# silmitasertib = compound: O=C(O)c1ccc2c(c1)nc(Nc1cccc(Cl)c1)c1ccncc12 [silmitasertib]
# Procedure, shortened: as §1
# [8] = compound: O=C1NC(=O)C(c2cnc3ccccn23)=C1c1cn2c3c(cc(F)cc13)CN(C(=O)N1CCCCC1)CC2
# Procedure, shortened: as §1
# entospletinib = compound: c1cn2cc(-c3ccc4cn[nH]c4c3)nc(Nc3ccc(N4CCOCC4)cc3)c2n1 [entospletinib]
# Procedure, shortened: as §1
# Chain of UniProt Q9Y639 (Q9Y639 whole entry, looked up): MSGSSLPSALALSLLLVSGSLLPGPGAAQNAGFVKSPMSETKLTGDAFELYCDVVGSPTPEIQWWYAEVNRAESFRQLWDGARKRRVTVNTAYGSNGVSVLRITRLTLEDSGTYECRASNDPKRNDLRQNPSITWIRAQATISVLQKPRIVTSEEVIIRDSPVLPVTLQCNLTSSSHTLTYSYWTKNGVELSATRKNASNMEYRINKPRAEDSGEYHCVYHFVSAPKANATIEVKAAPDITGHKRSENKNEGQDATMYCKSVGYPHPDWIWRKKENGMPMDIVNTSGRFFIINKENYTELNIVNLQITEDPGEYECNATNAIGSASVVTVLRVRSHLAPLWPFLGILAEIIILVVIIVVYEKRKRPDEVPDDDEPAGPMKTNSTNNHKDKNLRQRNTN
# Chain of UniProt B2RTY4 (B2RTY4 whole entry, looked up): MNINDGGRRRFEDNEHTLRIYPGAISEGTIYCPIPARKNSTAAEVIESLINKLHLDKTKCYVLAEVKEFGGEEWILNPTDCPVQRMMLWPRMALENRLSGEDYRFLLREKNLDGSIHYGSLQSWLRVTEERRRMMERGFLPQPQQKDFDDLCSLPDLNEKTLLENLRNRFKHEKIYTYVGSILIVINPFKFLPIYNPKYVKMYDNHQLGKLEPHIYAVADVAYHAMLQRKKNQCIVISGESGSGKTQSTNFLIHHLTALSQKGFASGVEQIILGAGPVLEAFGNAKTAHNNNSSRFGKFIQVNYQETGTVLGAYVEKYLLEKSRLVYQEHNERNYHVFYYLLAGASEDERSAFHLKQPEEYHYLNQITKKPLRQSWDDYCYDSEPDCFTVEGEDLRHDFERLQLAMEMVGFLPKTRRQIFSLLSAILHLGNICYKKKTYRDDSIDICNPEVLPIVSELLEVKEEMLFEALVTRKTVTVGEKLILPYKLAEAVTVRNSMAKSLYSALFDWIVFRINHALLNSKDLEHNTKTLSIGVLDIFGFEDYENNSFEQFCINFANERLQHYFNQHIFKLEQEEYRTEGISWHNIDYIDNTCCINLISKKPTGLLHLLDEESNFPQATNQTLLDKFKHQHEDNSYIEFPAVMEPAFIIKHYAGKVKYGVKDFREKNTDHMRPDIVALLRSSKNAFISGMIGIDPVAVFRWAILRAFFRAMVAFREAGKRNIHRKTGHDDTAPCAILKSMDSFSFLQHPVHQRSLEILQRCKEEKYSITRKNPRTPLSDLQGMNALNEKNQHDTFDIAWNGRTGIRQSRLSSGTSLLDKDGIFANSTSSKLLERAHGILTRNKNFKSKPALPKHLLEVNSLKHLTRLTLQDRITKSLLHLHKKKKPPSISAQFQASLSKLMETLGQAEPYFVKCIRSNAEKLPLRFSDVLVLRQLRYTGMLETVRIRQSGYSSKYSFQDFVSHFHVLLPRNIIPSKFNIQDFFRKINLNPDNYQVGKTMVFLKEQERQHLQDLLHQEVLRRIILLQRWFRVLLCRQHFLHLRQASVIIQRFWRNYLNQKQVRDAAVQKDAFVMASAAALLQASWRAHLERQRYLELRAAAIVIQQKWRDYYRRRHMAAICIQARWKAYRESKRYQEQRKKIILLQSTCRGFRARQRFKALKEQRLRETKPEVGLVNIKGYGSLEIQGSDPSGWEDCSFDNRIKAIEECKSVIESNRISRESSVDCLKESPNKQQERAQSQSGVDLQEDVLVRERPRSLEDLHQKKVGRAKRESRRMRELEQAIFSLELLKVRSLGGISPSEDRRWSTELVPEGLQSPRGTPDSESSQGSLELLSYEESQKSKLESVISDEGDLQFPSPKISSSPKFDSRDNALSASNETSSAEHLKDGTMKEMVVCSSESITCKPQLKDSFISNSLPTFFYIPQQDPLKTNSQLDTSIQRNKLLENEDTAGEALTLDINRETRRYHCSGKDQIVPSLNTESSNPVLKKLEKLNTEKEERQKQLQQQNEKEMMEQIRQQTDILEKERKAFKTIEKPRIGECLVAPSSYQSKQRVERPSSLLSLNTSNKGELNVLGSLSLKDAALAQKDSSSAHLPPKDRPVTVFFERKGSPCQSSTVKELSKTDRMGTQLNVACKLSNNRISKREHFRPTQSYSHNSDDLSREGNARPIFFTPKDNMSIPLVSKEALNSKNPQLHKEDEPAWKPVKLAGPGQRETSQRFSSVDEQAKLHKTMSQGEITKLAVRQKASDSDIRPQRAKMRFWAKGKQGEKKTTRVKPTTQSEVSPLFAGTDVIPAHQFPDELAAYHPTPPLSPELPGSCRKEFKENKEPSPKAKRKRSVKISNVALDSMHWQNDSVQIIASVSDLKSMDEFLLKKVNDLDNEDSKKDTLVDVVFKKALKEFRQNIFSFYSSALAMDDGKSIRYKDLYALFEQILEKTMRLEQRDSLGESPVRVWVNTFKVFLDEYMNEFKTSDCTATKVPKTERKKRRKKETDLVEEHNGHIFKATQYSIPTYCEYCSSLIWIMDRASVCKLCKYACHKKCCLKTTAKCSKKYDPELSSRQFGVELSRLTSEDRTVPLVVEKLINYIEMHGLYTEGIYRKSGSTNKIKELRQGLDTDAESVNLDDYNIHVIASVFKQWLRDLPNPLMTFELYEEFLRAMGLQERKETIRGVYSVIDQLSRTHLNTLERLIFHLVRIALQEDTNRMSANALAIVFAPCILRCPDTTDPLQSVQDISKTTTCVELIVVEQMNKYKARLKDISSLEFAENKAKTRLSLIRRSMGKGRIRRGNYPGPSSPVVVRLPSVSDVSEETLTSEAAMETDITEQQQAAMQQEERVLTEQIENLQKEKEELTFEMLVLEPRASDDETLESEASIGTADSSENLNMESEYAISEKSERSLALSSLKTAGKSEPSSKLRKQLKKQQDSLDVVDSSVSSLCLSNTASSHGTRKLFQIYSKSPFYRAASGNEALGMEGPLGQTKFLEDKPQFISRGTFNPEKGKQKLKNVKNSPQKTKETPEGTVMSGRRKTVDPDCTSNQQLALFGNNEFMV
# Chain of UniProt Q9Y217 (Q9Y217 whole entry, looked up): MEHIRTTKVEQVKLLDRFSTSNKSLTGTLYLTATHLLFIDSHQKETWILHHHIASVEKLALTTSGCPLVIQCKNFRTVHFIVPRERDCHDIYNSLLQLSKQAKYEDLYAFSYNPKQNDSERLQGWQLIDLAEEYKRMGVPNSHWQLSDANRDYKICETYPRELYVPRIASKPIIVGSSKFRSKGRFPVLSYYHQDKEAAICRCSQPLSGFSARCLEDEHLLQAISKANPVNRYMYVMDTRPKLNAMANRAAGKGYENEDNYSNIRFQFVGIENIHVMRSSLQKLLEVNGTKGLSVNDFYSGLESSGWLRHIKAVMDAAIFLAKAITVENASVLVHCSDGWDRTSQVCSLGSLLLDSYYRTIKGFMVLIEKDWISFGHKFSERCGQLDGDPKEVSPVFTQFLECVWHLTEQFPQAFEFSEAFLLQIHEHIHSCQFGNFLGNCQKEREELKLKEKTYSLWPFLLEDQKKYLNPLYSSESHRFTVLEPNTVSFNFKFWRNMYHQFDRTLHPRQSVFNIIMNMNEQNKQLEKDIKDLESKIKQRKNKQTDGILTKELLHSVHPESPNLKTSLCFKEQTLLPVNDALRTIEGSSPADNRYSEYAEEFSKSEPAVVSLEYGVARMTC
# Chain of UniProt Q13330 (Q13330 whole entry, looked up): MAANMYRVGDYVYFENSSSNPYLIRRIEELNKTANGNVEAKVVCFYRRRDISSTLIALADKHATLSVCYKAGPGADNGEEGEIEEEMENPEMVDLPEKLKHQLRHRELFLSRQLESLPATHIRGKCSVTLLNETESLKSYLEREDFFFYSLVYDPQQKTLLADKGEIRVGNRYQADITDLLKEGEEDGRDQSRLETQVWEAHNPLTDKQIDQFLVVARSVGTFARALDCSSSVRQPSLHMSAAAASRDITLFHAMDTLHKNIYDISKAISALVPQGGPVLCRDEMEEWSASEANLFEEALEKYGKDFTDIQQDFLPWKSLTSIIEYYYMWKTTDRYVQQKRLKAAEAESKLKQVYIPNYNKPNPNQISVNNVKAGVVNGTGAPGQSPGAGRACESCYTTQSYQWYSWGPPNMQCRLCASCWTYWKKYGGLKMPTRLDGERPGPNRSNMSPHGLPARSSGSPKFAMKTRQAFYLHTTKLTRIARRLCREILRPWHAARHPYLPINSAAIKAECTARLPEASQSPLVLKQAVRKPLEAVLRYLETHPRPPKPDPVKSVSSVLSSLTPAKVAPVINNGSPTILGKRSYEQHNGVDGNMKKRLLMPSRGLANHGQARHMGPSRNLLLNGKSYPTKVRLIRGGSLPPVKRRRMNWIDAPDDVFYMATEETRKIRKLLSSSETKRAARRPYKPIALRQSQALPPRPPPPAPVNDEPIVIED
Target,log2 fold change (nilotinib),log2 fold change [1],log2 fold change (dasatinib),log2 fold change [2],log2 fold change [3],log2 fold change (quisinostat),log2 fold change (tipifarnib),log2 fold change [4],log2 fold change [5],log2 fold change [6],log2 fold change [7],log2 fold change (vorinostat),log2 fold change (silmitasertib),log2 fold change [8],log2 fold change (entospletinib)
MYO9A isoform 4 (UniProt B2RTY4),0.059,-0.044,-0.176,0,0.052,-0.074,-0.005,0.112,0.039,-0.112,-0.051,0.084,-0.019,-0.03,
NFAT5 isoform 5 (UniProt O94916),-0.012,-0.07,0.008,0.046,-0.014,-0.172,-0.032,0.031,0.018,0.039,0.033,-0.026,0.037,0.016,-0.061
OSBPL6 isoform 5 (UniProt Q9BZF3),0.281,0.018,-0.082,-0.045,0.036,-0.07,-0.003,0.122,0.007,-0.238,-0.082,-0.195,0.25,-0.026,0.113
NPTN (UniProt Q9Y639),-0.029,0.005,-0.06,-0.025,-0.009,-0.038,0.043,0.031,0.004,0.002,0.067,0.078,-0.031,0.04,0.096
MTA1 (UniProt Q13330),0.042,0.01,-0.023,0.033,0.005,-0.089,-0.03,0.052,-0.033,-0.004,-0.005,-0.212 (active),-0.037,0.016,-0.036
MTMR6 (UniProt Q9Y217),-0.04,0.063,-0.036,-0.026,-0.076,-0.116,-0.024,0.086,-0.007,-0.032,-0.018,-0.276 (active),0.027,-0.027,0.003
